Source: PubChem BioAssay AID1159580 (chemical genetic matrix, 2015)
Among all 5,500 compounds or so, about 2,000 (36%) were called active. About 18% were inconclusive and are not listed. Rule as the data show it: active = normalized growth mostly below about 0.91 (no sharp cut-off); inconclusive = no clear call, values can overlap the other calls; inactive = mostly above about 0.92. This is one part of the list.

Assay: chemical genetic growth profiling, strain panel (AID 1159580);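 also: tested at 20 µM; growth read once vehicle control cultures reached saturation at 30 °C; 1 = growth at the plate median or of vehicle wells; lower values mean less growth of the strain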
Conditions: growth OD

Measured: normalized growth

Nc1nccs1
active: S. cerevisiae deletion strains, locus YER155C, strain BEM2 (second series), hits give low values 0.841 | S. cerevisiae deletion strains, locus YOR270C, strain vph1, hits give low values 0.638
inactive: S. cerevisiae deletion strains, locus YAL021C, strain ccr4, hits give low values 0.994 | S. cerevisiae deletion strains, locus YAL026C, strain drs2, hits give low values 0.993 | S. cerevisiae deletion strains, locus YAL030W, strain snc1, hits give low values 0.995 | S. cerevisiae deletion strains, locus YBL061C, strain skt5, hits give low values 0.995 | S. cerevisiae deletion strains, locus YBR009C, strain hhf1, hits give low values 0.987 | S. cerevisiae deletion strains, locus YBR021W, strain FUR4, hits give low values 1.03 | S. cerevisiae deletion strains, locus YBR023C, strain chs3, hits give low values 0.991 | S. cerevisiae deletion strains, locus YBR171W, strain sec66, hits give low values 0.975 | S. cerevisiae deletion strains, locus YBR229C, strain ROT2, hits give low values 0.949 | S. cerevisiae deletion strains, locus YBR231C, strain swc5, hits give low values 0.973 | S. cerevisiae deletion strains, locus YBR279W, strain paf1, hits give low values 1 | S. cerevisiae deletion strains, locus YCL011C, strain gbp2, hits give low values 1.02 | S. cerevisiae deletion strains, locus YCL016C, strain dcc1, hits give low values 0.989 | S. cerevisiae deletion strains, locus YCL029C, strain bik1, hits give low values 0.98 | S. cerevisiae deletion strains, locus YCL061C, strain MRC1, hits give low values 0.978 | S. cerevisiae deletion strains, locus YCL069W, strain vba3, hits give low values 0.988 | S. cerevisiae deletion strains, locus YCR088W, strain abp1, hits give low values 0.992 | S. cerevisiae deletion strains, locus YDL005C, strain med2, hits give low values 0.985 | S. cerevisiae deletion strains, locus YDL035C, strain GPR1, hits give low values 1.01 | S. cerevisiae deletion strains, locus YDL040C, strain nat1, hits give low values 0.986 | S. cerevisiae deletion strains, locus YDL074C, strain BRE1, hits give low values 0.96 | S. cerevisiae deletion strains, locus YDL101C, strain DUN1, hits give low values 0.974 | S. cerevisiae deletion strains, locus YDL134C, strain PPH21, hits give low values 0.983 | S. cerevisiae deletion strains, locus YDL185W, strain tfp1, hits give low values 0.984 | S. cerevisiae deletion strains, locus YDL192W, strain arf1, hits give low values 0.983 | S. cerevisiae deletion strains, locus YDR001C, strain nth1, hits give low values 1 | S. cerevisiae deletion strains, locus YDR069C, strain doa4, hits give low values 0.95 | S. cerevisiae deletion strains, locus YDR101C, strain arx1, hits give low values 0.941 | S. cerevisiae deletion strains, locus YDR137W, strain rgp1, hits give low values 0.998 | S. cerevisiae deletion strains, locus YDR159W, strain sac3, hits give low values 0.953 | S. cerevisiae deletion strains, locus YDR162C, strain NBP2, hits give low values 0.996 | S. cerevisiae deletion strains, locus YDR195W, strain ref2 0.958 | S. cerevisiae deletion strains, locus YDR297W, strain sur2, hits give low values 0.997 | S. cerevisiae deletion strains, locus YDR318W, strain mcm21, hits give low values 0.989 | S. cerevisiae deletion strains, locus YDR334W, strain swr1, hits give low values 0.997 | S. cerevisiae deletion strains, locus YDR335W, strain msn5, hits give low values 0.978 | S. cerevisiae deletion strains, locus YDR388W, hits give low values 0.991 | S. cerevisiae deletion strains, locus YDR392W, strain spt3, hits give low values 0.945 | S. cerevisiae deletion strains, locus YDR502C, strain sam2, hits give low values 0.983 | S. cerevisiae deletion strains, locus YEL003W, strain gim4, hits give low values 0.997 | S. cerevisiae deletion strains, locus YEL037C, strain rad23, hits give low values 0.987 | S. cerevisiae deletion strains, locus YEL061C, strain CIN8 (second series), hits give low values 0.991 | S. cerevisiae deletion strains, locus YEL061C, strain CIN8, hits give low values 0.984 | S. cerevisiae deletion strains, locus YER015W, strain faa2, hits give low values 0.991 | S. cerevisiae deletion strains, locus YER016W, strain bim1, hits give low values 1.01 | S. cerevisiae deletion strains, locus YER110C, hits give low values 0.986 | S. cerevisiae deletion strains, locus YER111C, strain swi4, hits give low values 0.986 | S. cerevisiae deletion strains, locus YER155C, strain BEM2, hits give low values 1 | S. cerevisiae deletion strains, locus YER167W, strain BCK2, hits give low values 0.995 | S. cerevisiae deletion strains, locus YFR010W, strain ubp6, hits give low values 0.991 | S. cerevisiae deletion strains, locus YGL078C, strain dbp3, hits give low values 1.01 | S. cerevisiae deletion strains, locus YGL086W, strain mad1, hits give low values 0.953 | S. cerevisiae deletion strains, locus YGL167C, strain pmr1, hits give low values 0.981 | S. cerevisiae deletion strains, locus YGL173C, strain kem1, hits give low values 0.99 | S. cerevisiae deletion strains, locus YGL227W, strain vid30, hits give low values 0.991 | S. cerevisiae deletion strains, locus YGL240W, strain doc1, hits give low values 0.96 | S. cerevisiae deletion strains, locus YGL248W, strain PDE1, hits give low values 0.974 | S. cerevisiae deletion strains, locus YGL253W, strain hxk2, hits give low values 1.01 | S. cerevisiae deletion strains, locus YGR135W, strain pre9, hits give low values 1.06 | S. cerevisiae deletion strains, locus YGR229C, strain SMI1, hits give low values 1.01 | S. cerevisiae deletion strains, locus YGR252W, strain gcn5, hits give low values 1.09 | S. cerevisiae deletion strains, locus YHR013C, strain ard1, hits give low values 1.02 | S. cerevisiae deletion strains, locus YHR027C, strain rpn1, hits give low values 0.994 | S. cerevisiae deletion strains, locus YHR030C, strain SLT2, hits give low values 1 | S. cerevisiae deletion strains, locus YHR079C, strain IRE1 (second series), hits give low values 0.989 | S. cerevisiae deletion strains, locus YHR094C, strain hxt1, hits give low values 0.984 | S. cerevisiae deletion strains, locus YHR129C, strain ARP1, hits give low values 0.987 | S. cerevisiae deletion strains, locus YHR142W, strain chs7, hits give low values 1.02 | S. cerevisiae deletion strains, locus YHR200W, strain rpn10, hits give low values 0.984 | S. cerevisiae deletion strains, locus YIL066C, strain RNR3, hits give low values 0.953 | S. cerevisiae deletion strains, locus YIL073C, strain SPO22, hits give low values 1.04 | S. cerevisiae deletion strains, locus YIL125W, strain kgd1, hits give low values 0.989 | S. cerevisiae deletion strains, locus YIR030C, strain dcg1, hits give low values 0.988 | S. cerevisiae deletion strains, locus YJL092W, strain hpr5, hits give low values 0.969 | S. cerevisiae deletion strains, locus YJL095W, strain BCK1 (second series), hits give low values 0.998 | S. cerevisiae deletion strains, locus YJL095W, strain BCK1, hits give low values 0.934 | S. cerevisiae deletion strains, locus YJL115W, strain asf1, hits give low values 0.998 | S. cerevisiae deletion strains, locus YJL129C, strain trk1, hits give low values 0.978 | S. cerevisiae deletion strains, locus YJL134W, strain LCB3, hits give low values 0.99 | S. cerevisiae deletion strains, locus YJL154C, strain vps35, hits give low values 0.993 | S. cerevisiae deletion strains, locus YJL164C, strain tpk1, hits give low values 0.997 | S. cerevisiae deletion strains, locus YJL166W, strain qcr8, hits give low values 0.961 | S. cerevisiae deletion strains, locus YJL168C, strain set2, hits give low values 0.988 | S. cerevisiae deletion strains, locus YJL187C, strain SWE1 (second series), hits give low values 0.947 | S. cerevisiae deletion strains, locus YJL187C, strain SWE1, hits give low values 0.998 | S. cerevisiae deletion strains, locus YJR043C, strain POL32, hits give low values 0.985 | S. cerevisiae deletion strains, locus YKL009W, strain mrt4, hits give low values 0.985 | S. cerevisiae deletion strains, locus YKL068W, hits give low values 0.981 | S. cerevisiae deletion strains, locus YKL085W, strain MDH1 (second series), hits give low values 0.981 | S. cerevisiae deletion strains, locus YKL085W, strain MDH1, hits give low values 0.981 | S. cerevisiae deletion strains, locus YKL160W, strain elf1, hits give low values 0.98 | S. cerevisiae deletion strains, locus YKL190W, strain CNB1, hits give low values 0.992 | S. cerevisiae deletion strains, locus YKR001C, strain vps1, hits give low values 0.985 | S. cerevisiae deletion strains, locus YKR026C, strain gcn3, hits give low values 0.995 | S. cerevisiae deletion strains, locus YKR091W, strain srl3, hits give low values 0.998 | S. cerevisiae deletion strains, locus YLL001W, strain dnm1, hits give low values 0.947 | S. cerevisiae deletion strains, locus YLL026W, hits give low values 0.993 | S. cerevisiae deletion strains, locus YLL041C, strain sdh2, hits give low values 0.991 | S. cerevisiae deletion strains, locus YLR027C, strain aat2, hits give low values 0.988 | S. cerevisiae deletion strains, locus YLR039C, strain RIC1, hits give low values 0.929 | S. cerevisiae deletion strains, locus YLR058C, strain SHM2, hits give low values 0.974 | S. cerevisiae deletion strains, locus YLR102C, strain apc9, hits give low values 0.996 | S. cerevisiae deletion strains, locus YLR221C, strain rsa3, hits give low values 0.992 | S. cerevisiae deletion strains, locus YLR258W, strain gsy2, hits give low values 1 | S. cerevisiae deletion strains, locus YLR262C, strain YPT6 (second series), hits give low values 0.939 | S. cerevisiae deletion strains, locus YLR262C, strain YPT6, hits give low values 0.929 | S. cerevisiae deletion strains, locus YLR268W, strain sec22, hits give low values 0.968 | S. cerevisiae deletion strains, locus YLR320W, strain mms22, hits give low values 1 | S. cerevisiae deletion strains, locus YLR330W, strain CHS5, hits give low values 0.993 | S. cerevisiae deletion strains, locus YLR342W, strain FKS1 (second series), hits give low values 1.03 | S. cerevisiae deletion strains, locus YLR342W, strain FKS1, hits give low values 0.975 | S. cerevisiae deletion strains, locus YLR357W, strain rsc2, hits give low values 0.945 | S. cerevisiae deletion strains, locus YLR370C, strain arc18, hits give low values 0.991 | S. cerevisiae deletion strains, locus YLR371W, strain rom2, hits give low values 0.999 | S. cerevisiae deletion strains, locus YLR384C, strain iki3, hits give low values 0.976 | S. cerevisiae deletion strains, locus YLR418C, strain cdc73, hits give low values 1.03 | S. cerevisiae deletion strains, locus YML016C, strain PPZ1, hits give low values 0.984 | S. cerevisiae deletion strains, locus YML032C, strain rad52, hits give low values 0.984 | S. cerevisiae deletion strains, locus YML120C, strain ndi1, hits give low values 0.99 | S. cerevisiae deletion strains, locus YML124C, strain tub3, hits give low values 0.985 | S. cerevisiae deletion strains, locus YMR058W, strain fet3, hits give low values 0.988 | S. cerevisiae deletion strains, locus YMR078C, strain ctf18, hits give low values 0.979 | S. cerevisiae deletion strains, locus YMR125W, strain sto1, hits give low values 0.988 | S. cerevisiae deletion strains, locus YMR129W, hits give low values 0.996 | S. cerevisiae deletion strains, locus YMR205C, strain PFK2, hits give low values 0.983 | S. cerevisiae deletion strains, locus YMR223W, strain ubp8, hits give low values 1.04 | S. cerevisiae deletion strains, locus YMR231W, strain pep5, hits give low values 0.99 | S. cerevisiae deletion strains, locus YMR307W, strain GAS1, hits give low values 1.07 | S. cerevisiae deletion strains, locus YNL067W, strain RPL9B, hits give low values 0.954 | S. cerevisiae deletion strains, locus YNL071W, strain lat1, hits give low values 1 | S. cerevisiae deletion strains, locus YNL128W, strain TEP1, hits give low values 1.01 | S. cerevisiae deletion strains, locus YNL209W, strain ssb2, hits give low values 0.991 | S. cerevisiae deletion strains, locus YNL233W, strain BNI4, hits give low values 0.96 | S. cerevisiae deletion strains, locus YNL248C, strain rpa49, hits give low values 1.02 | S. cerevisiae deletion strains, locus YNL250W, strain rad50, hits give low values 0.989 | S. cerevisiae deletion strains, locus YNL271C, strain bni1, hits give low values 0.978 | S. cerevisiae deletion strains, locus YNL298W, strain CLA4, hits give low values 0.999 | S. cerevisiae deletion strains, locus YNL307C, strain MCK1, hits give low values 0.988 | S. cerevisiae deletion strains, locus YNL322C, strain KRE1 (second series), hits give low values 0.985 | S. cerevisiae deletion strains, locus YNR049C, strain mso1, hits give low values 0.987 | S. cerevisiae deletion strains, locus YNR052C, strain pop2, hits give low values 0.998 | S. cerevisiae deletion strains, locus YOL006C, strain TOP1, hits give low values 0.899 | S. cerevisiae deletion strains, locus YOL012C, strain htz1 0.795 | S. cerevisiae deletion strains, locus YOL147C, strain pex11, hits give low values 0.993 | S. cerevisiae deletion strains, locus YOR001W, strain rrp6, hits give low values 0.983 | S. cerevisiae deletion strains, locus YOR061W, strain CKA2, hits give low values 0.958 | S. cerevisiae deletion strains, locus YOR069W, strain VPS5, hits give low values 0.99 | S. cerevisiae deletion strains, locus YOR070C, strain gyp1, hits give low values 0.999 | S. cerevisiae deletion strains, locus YOR080W, strain dia2, hits give low values 0.977 | S. cerevisiae deletion strains, locus YOR083W, strain WHI5, hits give low values 0.971 | S. cerevisiae deletion strains, locus YOR106W, strain vam3, hits give low values 0.955 | S. cerevisiae deletion strains, locus YOR136W, strain idh2, hits give low values 0.988 | S. cerevisiae deletion strains, locus YOR144C, strain elg1, hits give low values 0.992 | S. cerevisiae deletion strains, locus YOR184W, strain ser1, hits give low values 0.914 | S. cerevisiae deletion strains, locus YOR265W, strain rbl2, hits give low values 0.997 | S. cerevisiae deletion strains, locus YOR290C, strain snf2, hits give low values 0.945 | S. cerevisiae deletion strains, locus YOR316C, strain cot1, hits give low values 0.979 | S. cerevisiae deletion strains, locus YPL051W, strain arl3, hits give low values 0.965 | S. cerevisiae deletion strains, locus YPL078C, strain atp4, hits give low values 0.969 | S. cerevisiae deletion strains, locus YPL106C, strain sse1, hits give low values 0.958 | S. cerevisiae deletion strains, locus YPL240C, strain hsp82, hits give low values 0.994 | S. cerevisiae deletion strains, locus YPR119W, strain clb2, hits give low values 0.988 | S. cerevisiae deletion strains, locus YPR141C, strain kar3, hits give low values 0.973 | S. cerevisiae deletion strains, locus YPR163C, strain tif3, hits give low values 0.985 | S. cerevisiae deletion strains, locus YPR167C, strain met16, hits give low values 0.993 | S. cerevisiae deletion strains, strain wtn01, hits give low values 1.01 | S. cerevisiae strains, strain wild type, hits give low values 0.984
